Results: publication PMC7862700, “An all-to-all approach to the identification of sequence-specific readers for epigenetic DNA modifications on cytosine”

Columns and labels:
Test in all cases: DAPPL (digital affinity profiling via proximity ligation, sequencing); 10 mM Tris-HCl pH 7.5, 50 mM NaCl, 1 mM DTT, 4% glycerol, room temperature, 30 min; GST-TFs on glutathione beads, 16-mer random dsDNA library, 0.1% formaldehyde crosslink after washing; high values mean tight binding
Details in all cases: protein: recombinant; tags: N-terminal GST; dsDNA, one strand shown
ERF = target: T1, ERF (Homo sapiens, UniProt P50548 1-548)
T1 sequence: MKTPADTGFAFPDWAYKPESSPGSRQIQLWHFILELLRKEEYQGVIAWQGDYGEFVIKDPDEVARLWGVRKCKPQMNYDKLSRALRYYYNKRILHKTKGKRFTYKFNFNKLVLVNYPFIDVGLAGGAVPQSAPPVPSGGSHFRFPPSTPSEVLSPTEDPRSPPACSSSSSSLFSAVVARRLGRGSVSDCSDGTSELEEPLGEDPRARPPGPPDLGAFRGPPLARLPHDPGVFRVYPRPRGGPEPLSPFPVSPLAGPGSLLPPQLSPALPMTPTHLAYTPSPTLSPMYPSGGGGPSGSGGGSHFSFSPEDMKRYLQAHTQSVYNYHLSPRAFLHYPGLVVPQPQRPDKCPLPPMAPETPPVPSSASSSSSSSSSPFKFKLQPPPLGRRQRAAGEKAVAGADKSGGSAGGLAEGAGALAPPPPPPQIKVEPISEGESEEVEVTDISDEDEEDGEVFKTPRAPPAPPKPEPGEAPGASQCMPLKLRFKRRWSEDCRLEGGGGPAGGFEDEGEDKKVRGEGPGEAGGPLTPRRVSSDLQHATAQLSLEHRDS
Method in brief: (§1)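 Sequencing on an Illumina NextSeq500 followed washing, crosslinking with 0.1% formaldehyde, proximity ligation (BsaI/T4 ligase, 1 h, 37 °C) and PCR amplification of pools that had been incubated for 30 min at room temperature with 200 nmole of a random double-stranded 16-mer DNA library in Tris/NaCl/DTT/glycerol buffer. Each pool held DNA-barcoded human transcription factors, expressed in yeast as GST fusions and captured on glutathione beads, plus a tag-only sample. Binding signal is a hexamer's read frequency for a factor divided by its frequency in the tag-only sample.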

ETV3L = target: T2, ETV3L (Homo sapiens, UniProt Q6ZN32 1-361)
T2 sequence: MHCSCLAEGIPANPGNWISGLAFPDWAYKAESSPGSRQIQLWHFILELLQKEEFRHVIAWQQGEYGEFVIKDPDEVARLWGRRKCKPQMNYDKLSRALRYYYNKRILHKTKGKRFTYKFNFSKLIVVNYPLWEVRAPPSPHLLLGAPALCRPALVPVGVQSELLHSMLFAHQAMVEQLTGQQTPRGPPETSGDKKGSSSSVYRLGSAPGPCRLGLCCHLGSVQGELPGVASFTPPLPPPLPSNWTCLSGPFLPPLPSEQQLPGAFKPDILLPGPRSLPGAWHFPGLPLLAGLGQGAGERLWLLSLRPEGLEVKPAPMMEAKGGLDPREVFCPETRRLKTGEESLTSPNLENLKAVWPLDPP
Method in brief: as §1

ETS2 = target: T3, ETS2 (Homo sapiens, UniProt P15036 1-469)
T3 sequence: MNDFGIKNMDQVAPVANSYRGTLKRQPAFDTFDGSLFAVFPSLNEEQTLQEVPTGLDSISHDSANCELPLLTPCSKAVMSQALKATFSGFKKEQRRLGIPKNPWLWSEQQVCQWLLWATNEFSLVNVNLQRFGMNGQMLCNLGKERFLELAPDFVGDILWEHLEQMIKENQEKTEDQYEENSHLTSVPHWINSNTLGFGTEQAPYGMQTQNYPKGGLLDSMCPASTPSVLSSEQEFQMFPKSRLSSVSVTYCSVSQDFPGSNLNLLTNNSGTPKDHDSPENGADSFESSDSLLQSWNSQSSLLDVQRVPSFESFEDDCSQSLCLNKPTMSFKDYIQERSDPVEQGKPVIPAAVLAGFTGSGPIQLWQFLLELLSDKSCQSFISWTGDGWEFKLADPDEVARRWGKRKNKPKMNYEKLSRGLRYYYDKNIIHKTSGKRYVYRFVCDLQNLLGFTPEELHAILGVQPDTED
Method in brief: as §1

SPDEF = target: T4, SPDEF (Homo sapiens, UniProt O95238 1-335)
T4 sequence: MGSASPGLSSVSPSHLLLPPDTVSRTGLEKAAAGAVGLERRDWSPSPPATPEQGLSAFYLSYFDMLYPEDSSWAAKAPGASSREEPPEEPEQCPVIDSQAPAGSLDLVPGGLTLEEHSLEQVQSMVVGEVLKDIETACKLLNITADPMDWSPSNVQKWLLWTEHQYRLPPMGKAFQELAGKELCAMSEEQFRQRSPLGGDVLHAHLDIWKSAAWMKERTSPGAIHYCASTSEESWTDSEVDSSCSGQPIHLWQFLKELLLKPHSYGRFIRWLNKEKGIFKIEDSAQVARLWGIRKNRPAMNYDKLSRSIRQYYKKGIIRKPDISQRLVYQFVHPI
Method in brief: as §1

ETV7 = target: T5, ETV7 (Homo sapiens, UniProt Q9Y603 1-341)
T5 sequence: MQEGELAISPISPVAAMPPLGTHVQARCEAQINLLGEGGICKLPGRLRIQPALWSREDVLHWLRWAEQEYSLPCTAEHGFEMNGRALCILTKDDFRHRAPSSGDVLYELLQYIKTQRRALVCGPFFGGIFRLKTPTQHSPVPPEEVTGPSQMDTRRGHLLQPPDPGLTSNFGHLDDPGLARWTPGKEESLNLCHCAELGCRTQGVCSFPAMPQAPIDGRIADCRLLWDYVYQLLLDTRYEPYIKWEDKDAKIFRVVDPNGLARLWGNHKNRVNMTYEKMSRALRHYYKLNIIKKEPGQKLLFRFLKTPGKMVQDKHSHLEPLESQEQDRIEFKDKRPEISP
Method in brief: as §1

ELF5 = target: T6, ELF5 (Homo sapiens, UniProt Q9UKW6-2 1-255)
T6 sequence: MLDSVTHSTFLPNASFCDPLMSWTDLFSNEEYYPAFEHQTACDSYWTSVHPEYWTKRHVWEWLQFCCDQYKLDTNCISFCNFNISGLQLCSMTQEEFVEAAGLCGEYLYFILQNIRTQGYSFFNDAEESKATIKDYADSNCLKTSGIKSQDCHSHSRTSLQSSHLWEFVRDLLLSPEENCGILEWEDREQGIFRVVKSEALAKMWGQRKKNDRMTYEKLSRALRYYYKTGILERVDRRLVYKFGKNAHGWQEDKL
Method in brief: as §1

ETV3 = target: T7, ETV3 (Homo sapiens, UniProt P41162-2 1-143)
T7 sequence: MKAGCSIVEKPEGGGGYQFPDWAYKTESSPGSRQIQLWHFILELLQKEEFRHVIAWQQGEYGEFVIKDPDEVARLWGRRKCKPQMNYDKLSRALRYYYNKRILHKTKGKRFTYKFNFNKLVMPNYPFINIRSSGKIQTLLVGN
Method in brief: as §1

ETV6 = ETV6 (Homo sapiens, UniProt P41212 1-452)
ETV6, sequence (P41212 whole entry): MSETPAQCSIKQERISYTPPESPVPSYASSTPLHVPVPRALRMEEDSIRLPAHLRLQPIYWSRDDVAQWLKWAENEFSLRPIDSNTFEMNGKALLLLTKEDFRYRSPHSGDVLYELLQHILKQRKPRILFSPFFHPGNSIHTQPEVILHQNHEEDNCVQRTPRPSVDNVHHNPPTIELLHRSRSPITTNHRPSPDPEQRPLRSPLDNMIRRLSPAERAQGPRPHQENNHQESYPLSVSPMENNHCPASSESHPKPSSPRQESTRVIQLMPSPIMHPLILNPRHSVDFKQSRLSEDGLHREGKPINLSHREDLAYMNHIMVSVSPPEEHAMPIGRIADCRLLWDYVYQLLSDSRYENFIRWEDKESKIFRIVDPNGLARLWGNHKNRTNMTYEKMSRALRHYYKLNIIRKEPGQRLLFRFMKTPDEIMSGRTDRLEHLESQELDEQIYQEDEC
Method in brief: as §1

Row | Sequence | binding signal (ERF) | binding signal (ETV3L) | binding signal (ETS2) | binding signal (SPDEF) | binding signal (ETV7) | binding signal (ELF5) | binding signal (ETV3) | binding signal (ETV6)
1 | GTTCCC | 1.31 fold enrichment (6-mer frequency, TF over GST control) | 1.22 fold enrichment (6-mer frequency, TF over GST control) | 1.28 fold enrichment (6-mer frequency, TF over GST control) | 1.29 fold enrichment (6-mer frequency, TF over GST control) | 1.3 fold enrichment (6-mer frequency, TF over GST control) | 1.48 fold enrichment (6-mer frequency, TF over GST control) | 1.31 fold enrichment (6-mer frequency, TF over GST control) | 1.28 fold enrichment (6-mer frequency, TF over GST control)
2 | ATACTT | 1.66 fold enrichment (6-mer frequency, TF over GST control) | 1.59 fold enrichment (6-mer frequency, TF over GST control) | 1.59 fold enrichment (6-mer frequency, TF over GST control) | 1.63 fold enrichment (6-mer frequency, TF over GST control) | 1.69 fold enrichment (6-mer frequency, TF over GST control) | 1.84 fold enrichment (6-mer frequency, TF over GST control) | 1.63 fold enrichment (6-mer frequency, TF over GST control) | 1.87 fold enrichment (6-mer frequency, TF over GST control)
3 | TACGTC | 1.08 fold enrichment (6-mer frequency, TF over GST control) | 1.27 fold enrichment (6-mer frequency, TF over GST control) | 1.2 fold enrichment (6-mer frequency, TF over GST control) | 1.33 fold enrichment (6-mer frequency, TF over GST control) | 1.27 fold enrichment (6-mer frequency, TF over GST control) | 1.23 fold enrichment (6-mer frequency, TF over GST control) | 1.14 fold enrichment (6-mer frequency, TF over GST control) | 1.37 fold enrichment (6-mer frequency, TF over GST control)
4 | CGAAAC | 1.24 fold enrichment (6-mer frequency, TF over GST control) | 1.22 fold enrichment (6-mer frequency, TF over GST control) | 1.16 fold enrichment (6-mer frequency, TF over GST control) | 1.22 fold enrichment (6-mer frequency, TF over GST control) | 1.22 fold enrichment (6-mer frequency, TF over GST control) | 1.12 fold enrichment (6-mer frequency, TF over GST control) | 1.08 fold enrichment (6-mer frequency, TF over GST control) | 1.16 fold enrichment (6-mer frequency, TF over GST control)
5 | CTCGAA | 1.22 fold enrichment (6-mer frequency, TF over GST control) | 1.24 fold enrichment (6-mer frequency, TF over GST control) | 1.2 fold enrichment (6-mer frequency, TF over GST control) | 1.11 fold enrichment (6-mer frequency, TF over GST control) | 1.19 fold enrichment (6-mer frequency, TF over GST control) | 1.17 fold enrichment (6-mer frequency, TF over GST control) | 1.18 fold enrichment (6-mer frequency, TF over GST control) | 1.12 fold enrichment (6-mer frequency, TF over GST control)
6 | GTATAA | 1.13 fold enrichment (6-mer frequency, TF over GST control) | 1.14 fold enrichment (6-mer frequency, TF over GST control) | 1.08 fold enrichment (6-mer frequency, TF over GST control) | 1.07 fold enrichment (6-mer frequency, TF over GST control) | 1.11 fold enrichment (6-mer frequency, TF over GST control) | 1.11 fold enrichment (6-mer frequency, TF over GST control) | 1.08 fold enrichment (6-mer frequency, TF over GST control) | 1.08 fold enrichment (6-mer frequency, TF over GST control)
7 | ACGGAA | 1.53 fold enrichment (6-mer frequency, TF over GST control) | 1.73 fold enrichment (6-mer frequency, TF over GST control) | 1.86 fold enrichment (6-mer frequency, TF over GST control) | 1.78 fold enrichment (6-mer frequency, TF over GST control) | 1.57 fold enrichment (6-mer frequency, TF over GST control) | 2.24 fold enrichment (6-mer frequency, TF over GST control) | 1.93 fold enrichment (6-mer frequency, TF over GST control) | 2.14 fold enrichment (6-mer frequency, TF over GST control)
